In PubChem BioAssay (EPA / NIEHS):
Records with an inconclusive call do not appear. Activity calls are given as the source filed them. Rule for the calls, unless noted: active = hit-call score of the fitted dose curve at least 0.9, where 1 is the maximum; inconclusive = response in the unintended direction; inactive = score below 0.9.

Key:
[1] = Tanguay_ZF_120hpf_NC_legacy: (Legacy) Oregon State University Tanguay Lab 120 Hour Post-fertilization zebrafish Assay for Notochord and Tail Malformation (AID 2283656)
In short: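 Dechorionated Tropical 5D wild-type zebrafish embryos, one per well from 6 hpf, statically exposed to 120 hpf at 28C in 0.64% DMSO final. Notochord distortion scored present/absent by brightfield; dead embryos excluded.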

[2] = CCTE_Simmons_CellTiterGLO_HEK293T: Viability Assessment in CCTE's Assays for Thyroperoxidase (TPO) Inhibition, Simmons Lab (AID 2283665);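 for AC50: cells exposed to compound for 24 h before readout; actives reduce ATP signal below DMSO vehicle meaning cytotoxicity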
In short: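 HEK293T cells in DMEM with 1% FBS, dosed 24 h at 37C with 8 concentrations, 5 nM–87.5 uM final, 0.5% DMSO. ATP measured by CellTiter Glo luminescence; loss of signal vs DMSO, three biological replicates.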

[3] = Tanguay_ZF_120hpf_TR_legacy: (Legacy) Oregon State University Tanguay Lab 120 Hour Post-fertilization zebrafish Assay for Touch Response (AID 2283667)
In short: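 5D WT embryos; static exposure to 120 hpf, 28C, sealed/dark; DMSO 0.64% v/v final. TR scored present/absent; dead embryos excluded. Pos ctrl 5uM trimethyltin chloride.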

[4] = CCTE_Padilla_ZF_144hpf_TERATOSCORE: (Legacy) CCTE's 144 Hour Post-fertilization zebrafish Assay Teratoscore, Padilla Lab (AID 2283679; active = hit-call score of the fitted dose curve at least 0.9, where 1 is the maximum; inactive = score below 0.9;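 for AC50: zebrafish embryos with chorions exposed by immersion from 6-8 hpf to 5 dpf with daily renewal; teratogenicity score from eye scoring of death hatching and malformations at 144 hpf; higher score means more developmental defects relative to DMSO baseline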)
In short: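 Larvae scored by eye at 144 hpf for death, hatching and malformations after a day in clean Hanks'. Before that, daily-renewed exposure at 80 uM (0.4% DMSO, 26C) from roughly 6-8 hpf through 5 dpf, 4 embryos per chemical.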

[5] = STM_H9_OrnithineISnorm_perc: Stemina devTOX quickPredict H9 human embryonic stem cell (hESC)-based Assay for Ornithine (ORN) Metabolite Biomarker, Normalized (AID 2283712; active = hit-call score of the fitted dose curve at least 0.9, where 1 is the maximum; inactive = score below 0.9;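 note: ornithine released into spent medium during last day measured by mass spectrometry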)
In short: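 Undifferentiated H9 hESCs exposed 72 h with daily media and compound renewal; final 24-h conditioned medium analysed by UPLC-HRMS. Ornithine peak area normalised to spiked C13 standard and to median 0.1% DMSO control; viability by CellTiter-Fluor.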

[6] = STM_H9_CystineISnorm_perc: Stemina devTOX quickPredict H9 human embryonic stem cell (hESC)-based Assay for Cystine (CYSS) Metabolite Biomarker, Normalized (AID 2283713; active = hit-call score of the fitted dose curve at least 0.9, where 1 is the maximum; inactive = score below 0.9)
In short: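 Undifferentiated H9 hESCs exposed 72 h, compound and media replaced every 24 h; final 24-h media analysed by UPLC-HRMS. Cystine normalized to C13 spike-in standard and median 0.1% DMSO control.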

[7] = STM_H9_OrnCyssISnorm_ratio: Stemina devTOX quickPredict H9 human embryonic stem cell (hESC)-based Assay for Ornithine (ORN):Cystine (CYSS) Ratio (AID 2283714)
In short: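 Steps: H9 hESCs in pluripotent state dosed 72h, medium plus compound renewed every 24h; conditioned medium from the final 24h deproteinized in 40% acetonitrile; ORN and CYSS quantified by UPLC-HRMS with C13 spike-ins; ratio relative to vehicle.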

CC[C@H]1OC(=O)[C@H](C)[C@@H](O[C@H]2C[C@@](C)(OC)[C@@H](O)[C@H](C)O2)[C@H](C)[C@@H](O[C@@H]2O[C@H](C)C[C@H](N(C)C)[C@H]2O)[C@](C)(O)C[C@@H](C)C(=O)[C@H](C)[C@@H](O)[C@]1(C)O
outcome [1]: inactive

Oc1ccc2c(c1)-c1ccccc1C2
outcome [1]: inactive | AC50 [2]: 60.1 µM (active) | AC50 [3]: 32.1 µM (active) | AC50 [4]: 32.9 µM (active)

O=C(O)c1cccc(N(Cc2cccnc2)c2ccc(OC(F)F)c(OC(F)F)c2)c1
outcome [1]: inactive | outcome [2]: inactive | outcome [3]: inactive | AC50 [4]: 26.5 µM (active)

O=C1CCCCCN1
outcome [1]: inactive | outcome [3]: inactive

O=C1OC(=O)C2C3C=CC(C3)C12 (stereo not drawn)
outcome [1]: inactive | outcome [3]: inactive

CC(=O)OC[C@H]1O[C@@](COC(C)=O)(O[C@H]2O[C@H](COC(C)=O)[C@@H](OC(C)=O)[C@H](OC(C)=O)[C@H]2OC(C)=O)[C@@H](OC(C)=O)[C@@H]1OC(C)=O
outcome [1]: inactive | outcome [3]: inactive

CCc1cc(SCc2sc(-c3ccc(C(F)(F)F)cc3)nc2CN2CCN(c3ccc(OC)cc3)CC2)ccc1OCC(=O)O
outcome [1]: inactive | outcome [3]: inactive | AC50 [4]: 5.47 µM (active)

CCOCCOCCOCCO
outcome [1]: inactive | outcome [3]: inactive

CCCC(=O)OCC
outcome [1]: inactive | outcome [3]: inactive

CC(C)=CCC/C(C)=C/CO
outcome [1]: inactive | outcome [3]: inactive | AC50 [4]: 15.4 µM (active)

COc1ccc(-n2nc(C(F)F)cc2-c2ccc(S(C)=O)cc2)cc1 (stereo not drawn)
outcome [1]: inactive | AC50 [3]: 38.2 µM (active) | AC50 [4]: 88.9 µM (active)

COC(=O)CC(=O)OC
outcome [1]: inactive | outcome [3]: inactive | outcome [4]: inactive

CC(=O)OCCC(C)C
outcome [1]: inactive | outcome [3]: inactive | outcome [4]: inactive

Cc1ccc(S(=O)(=O)O)cc1C
outcome [1]: inactive | outcome [3]: inactive

CC(C)=CCCC(C)=CC=O
outcome [1]: inactive | outcome [2]: inactive | AC50 [5]: 0.0217 µM (active) | outcome [6]: inactive

Nc1ccc(Nc2ccccc2)cc1
outcome [1]: inactive | AC50 [2]: 38.4 µM (active) | AC50 [4]: 10.1 µM (active) | AC50 [5]: 4.61 µM (active) | AC50 [6]: 2.69 µM (active) | AC50 [7]: 3.03 µM (active)

CCCCCCCCCCCCCCCO
outcome [1]: inactive | outcome [3]: inactive

CCCCC(CC)COC(=O)c1ccc(C(=O)OCC(CC)CCCC)cc1 (stereo not drawn)
outcome [1]: inactive | outcome [3]: inactive

CCOCCO
outcome [1]: inactive | outcome [3]: inactive

O=C(O)CC(O)C(=O)O (stereo not drawn)
outcome [1]: inactive | outcome [3]: inactive

COC(=O)c1ccccc1O
outcome [1]: inactive | outcome [3]: inactive

C1N2CN3CN1CN(C2)C3
outcome [1]: inactive | outcome [3]: inactive

O=C(NS(=O)(=O)/C=C/c1ccccc1)c1ccc(F)cc1Cl
outcome [1]: inactive | outcome [3]: inactive | outcome [4]: inactive

CNS(=O)(=O)c1cc(C(=O)N2CCC(CCN3C4CCC3CC(n3c(C)nc5ccccc53)C4)(c3cccc(F)c3)CC2)c(Cl)cc1F (stereo not drawn)
outcome [1]: inactive | outcome [3]: inactive

C=CCCCCCCCCC(=O)O
outcome [1]: inactive | outcome [3]: inactive | AC50 [4]: 60.1 µM (active)

CC(C)CCCCCCCOC(=O)CCCCC(=O)OCCCCCCCC(C)C
outcome [1]: inactive | outcome [3]: inactive | outcome [4]: inactive

Cc1ccc(C)c(O)c1
outcome [1]: inactive | outcome [3]: inactive

Cc1ccc(O)cc1
outcome [1]: inactive | outcome [3]: inactive

Clc1nc(Cl)c(Cl)c(Cl)c1Cl
outcome [1]: inactive | outcome [3]: inactive | AC50 [4]: 8.13 µM (active)

COc1ccc(/C=C/S(=O)(=O)NC(=O)c2ccc(C)cc2Cl)cc1
outcome [1]: inactive | outcome [3]: inactive | outcome [4]: inactive

C1=CCCC=CCCC=CCC1
outcome [1]: inactive | outcome [3]: inactive

Cc1[nH]cnc1C[C@H]1CCc2c(C)c3ccccc3n2C1=O
outcome [1]: inactive | outcome [3]: inactive | AC50 [4]: 13.8 µM (active)

Cc1c(-c2cccnc2)c2ccccc2n1CCCCC(=O)O
AC50 [4]: 58.5 µM (active)

CC(C)CC(C)(O)C#CC(C)(O)CC(C)C (stereo not drawn)
outcome [1]: inactive | outcome [3]: inactive | AC50 [5]: 75 µM (active) | AC50 [6]: 60.1 µM (active) | AC50 [7]: 63.2 µM (active)

CCCCCCCCO
outcome [3]: inactive

O=c1[nH]c2ccc(S(=O)CCN3CCC(Cc4ccc(F)cc4)CC3)cc2o1 (stereo not drawn)
outcome [5]: inactive | AC50 [6]: 3.91 µM (active) | AC50 [7]: 5 µM (active)

O=C1CCC(N2C(=O)c3ccccc3C2=O)C(=O)N1 (stereo not drawn)
outcome [1]: inactive | AC50 [5]: 0.124 µM (active) | outcome [6]: inactive | AC50 [7]: 0.121 µM (active)
